The values below come from PubChem BioAssay AID463173 (ICCB-Longwood Screening Facility, Harvard Medical School, 2010).

Among all 52,000 compounds or so, about 4,300 (8.3%) were called active. This excerpt belongs to a sample that is enriched for actives. A number with no mark means an inactive call. Cut-off read from the data, not from the text of the source: active = survival mostly below about 52% (no sharp cut-off); inactive = mostly above about 56%.

For this test, the system named is DeltatarO mutant. As to the kind of experiment: S. aureus survival, RN4220 and DeltatarO strains – OD600, teichoic acid synthesis inhibitors, primary screen (AID 463173). The note with it: S. aureus RN4220 wild type/DeltatarO growth, OD600, 18 h, active compounds read low, screened at 18.75 µg/mL (by protocol).
As for `CCn1ccc2cc(S(=O)(=O)N3CCCN(C(=O)Nc4ccc(C)cc4)CC3)ccc21`, the survival was 73%.
The result for `Cc1nn(-c2nc(-c3ccccc3)cc(C(F)(F)F)n2)c(C)c1Cl` reads 5% (active); that for `CCC1CN(C(=O)NCc2ccc(F)cc2)c2ccccc2O1` (stereo not drawn), 67%.
In the case of `Cc1cc2c(cc1S(=O)(=O)NCc1ccccc1Cl)OCCN2C` it was 106%; in that of `CC1=C(c2ccc(C(C)C)cc2)S(=O)(=O)N=C1N1CCC(C(=O)NCCc2ccco2)CC1`, 6% (active); in that of `CC(C)CN(CCNC(=O)CCN1N=C(c2ccccc2)CCC1=O)CC(C)C`, 84%.
The result for `O=C(Cc1ccccc1)N(Cc1cccnc1)c1nc2ccc(F)cc2s1` reads 86%; that for `Cc1ccc(C)c(CN2C(=O)c3ccccc3Sc3ccc(C(=O)NCCCOC(C)C)cc32)c1`, 89%; that for `O=C(CCC1N=C2c3ccccc3N=C(SCc3ccc(F)cc3)N2C1=O)N1CCN(c2ccccc2)CC1` (stereo not drawn), 57%.
Consider `O=C(NCCc1ccc(Cl)cc1)c1ccc2nc(CCc3ccccc3)oc2c1`, for which the survival is 75%.
`Cc1ccc(C)c(Nc2ncnc3c2cnn3-c2ccc(F)cc2)c1`: the survival was -1% (active).
As for `CCn1nc(CCC(=O)O)c2ccccc2c1=O`, the survival was 80%.
In the case of `COc1ccc(Cl)cc1NC(=O)c1cnc(SC)nc1-c1ccccc1` it was 49%; in that of `CC1=C(C(=O)Nc2ccc(C)cc2C)C(c2ccc(O)cc2)n2nc(SCC(=O)c3ccc(C)cc3)nc2N1` (stereo not drawn), 125%.
`CC(C)(C)OC(=O)N1CCC(c2c(C(=O)Nc3ccc4c(c3)OCCO4)cnn2-c2ccc(Cl)cc2)CC1`: the survival was 87%.
The result for `CCOc1cc(CNC(=O)C2CCN(c3nc4ccccc4[nH]3)CC2)cc(OCC)c1OCC` reads 20% (active).
The result for `CCC(C)(C)n1nnnc1C(c1ccccc1)N1CCc2ccccc2C1` (stereo not drawn) reads 79%.
In the case of `Cc1cccc(NC(=O)CCn2nc(C)c3c(C)n(-c4ccccc4)nc3c2=O)c1C` it was 57%; in that of `CCOC(=O)COc1ccc([N+](=O)[O-])cc1-c1ccnc2cc(-c3ccc(C)cc3)nn12`, 76%; in that of `CCS(=O)(=O)c1ncc(N(Cc2ccccc2)Cc2ccco2)c(C(=O)Nc2ccc(C)c(C)c2)n1`, 52%.
With `CCOc1ccc(NS(=O)(=O)c2ccc3[nH]cc(C(=O)N(C)C4CCCCC4)c(=O)c3c2)cc1`, the survival is 76%.
For `Cc1cccc(Oc2nc3c(c(=O)n(C)c(=O)n3C)n2Cc2ccccc2)c1C`, the survival is 53%.
In the case of `CCn1nc(-c2ccccc2)c(-c2ccccc2)c(C(=O)Nc2ccccc2C(N)=O)c1=O` it was 77%; in that of `CCCN(CCC)CCNC(=O)c1sc2nc3n(c(=O)c2c1C)CCCCC3`, 62% (active); in that of `COC(=O)c1cc(-c2cocc2C=C(C#N)C#N)ccc1Cl`, 84%.
In the case of `Cc1ccc(-c2cn3cccc(C)c3n2)cc1NS(=O)(=O)c1ccccc1`, the survival is 41% (active).
In the case of `CCOC(=O)c1ccc(CSc2nnc3cc(C)c4ccccc4n23)cc1` it was 95%; in that of `C=Cc1ccc(Cn2c(C(=O)O)c(CNCc3ccc(F)cc3)c3ccc(C)cc32)cc1`, 86%; in that of `CCOc1ccc(CC(=O)NCCc2csc(-c3ccc(C)cc3)n2)cc1`, 88%.
The result for `Cc1oc(-c2ccccc2F)nc1CSc1nnc(C)n2c1cc1occc12` reads 74%; that for `CC(=O)c1cccc(NC(=O)CN2C=NS(=O)(=O)c3ccc(C)cc32)c1`, 89%; that for `COc1cccc(-n2c(SCC(=O)N3CCCCC3)nc3c([nH]c4ccccc43)c2=O)c1`, 20% (active).
On to `CC(=O)N1CCC(N(Cc2ccco2)C(=O)Nc2ccc(C)c(Cl)c2)CC1`, for which the survival was 128%.
In the case of `COc1cc(S(=O)(=O)n2ccnc2C(C)C)ccc1Br` it was 55%; in that of `Cc1ccc(S(=O)(=O)N(C#N)c2nc(C)cc(C)n2)cc1`, 71%.
The result for `COc1ccc(C2C=C(c3ccccc3)Nc3nc(NC(=O)/C=C/c4ccccc4OC)nn32)cc1` (stereo not drawn) reads 52% (active); that for `CCn1ccc2cc(S(=O)(=O)N3CCC(C(=O)NCc4ccc(F)cc4)CC3)ccc21`, 85%.
Regarding `Cc1cc(OC(C)C(=O)N(Cc2ccco2)Cc2ccco2)cc(C)c1Cl` (stereo not drawn), the survival was 35% (active).
The result for `Cc1ccc2onc(CC(=O)N3CCN(c4ccccc4)CC3)c2c1` reads 40% (active).
For `CCCCCn1c(=O)[nH]c2cc(C(=O)NCc3ccc(Cl)cc3)ccc2c1=O`, the survival is 71%.
The result for `COc1cccc(C2C=C(c3ccc(C)cc3)Nc3c(C(=O)Nc4ccc(F)cc4)cnn32)c1OC` (stereo not drawn) reads 0% (active); that for `COc1ccccc1NC(=O)c1sc2nc3c(cc2c1N)CN(Cc1ccccc1)CC3`, 101%.
The result for `O=C(c1ccco1)N1CCN(C(c2ccccc2)c2nnnn2Cc2ccccc2)CC1` (stereo not drawn) reads 88%; that for `CCCCn1c(CNC(=O)C23CC4CC(CC(C4)C2)C3)nnc1SCC(=O)Nc1ccccc1`, 54%.
In the case of `Cc1ccc(-c2noc(-c3ccccc3NC(=O)C3CC(=O)N(c4ccc(C)cc4)C3)n2)cc1` (stereo not drawn) it was 48%; in that of `Cc1ccc(CNC(=O)c2cc3c(s2)-c2c(C)cccc2OC3)cc1`, 68%; in that of `Cc1cc(Nc2cccc(C(F)(F)F)c2)ncn1`, 54%.
Turning to `O=C(CCn1c(=O)oc2ccccc21)n1c(=O)oc2ccccc21`, the survival is 108%.
The result for `COc1ccc(C)cc1NC(=O)CN1C(=O)COc2ccc(S(=O)(=O)N3CCOCC3)cc21` reads 98%; that for `Cc1cc(C)c(/C=C/c2onc(C)c2S(=O)(=O)N2CCC(C(=O)NCCc3ccccc3)CC2)c(C)c1`, 94%; that for `CC(C)C(c1nnnn1Cc1ccccc1)N1CCN(c2ccccc2)CC1` (stereo not drawn), 87%.
As for `COc1ccc(S(=O)(=O)c2c(Nc3ccc(C)cc3)sc(C(=O)c3ccc(C)cc3)c2N)cc1`, the survival was 105%.
The result for `COC(=O)c1cc2oc3ccccc3c2n1Cc1ccc(Cl)cc1` reads 76%; that for `Cc1noc(C)c1S(=O)(=O)N(CC(=O)Nc1ccc(C(F)(F)F)cc1)c1ccc(C(C)C)cc1`, 55%.
For the compound `O=C(Nc1ccc(S(=O)(=O)N2CCC(c3nc4ccccc4s3)CC2)cc1)c1ccc(F)cc1`, the survival was 63%.
In the case of `COc1cc(NC(=O)CN2CCN(CC(=O)Nc3ccc(F)cc3)CC2)cc(OC)c1` it was 70%; in that of `Cc1cccc(OCc2cc(=O)n3c4c(sc3n2)CCCC4)c1C`, 131%.
On to `CCc1nnc2c3ccccc3nc(Nc3cc(C)cc(C)c3)n12`, for which the survival is 26% (active).
